Where “and” joins values, the source holds several entries; their conditions need not be identical. Identical values can stand only once. Results filed as inconclusive are left out. Calls of active or inactive are those of the source. Unless noted, calls follow the shape of the dose curve; as a rule, active = well fitted curve in the direction sought with a large enough effect; inconclusive = small, poorly fitted or top-dose-only effect, or another doubt; inactive = no such curve, though single readings can be large; an effect the other way counts as inactive or inconclusive.
How the values were obtained:
[1] = qHTS Assay for Identification of Small Molecule Antagonists for NFkB Signaling Pathway (AID 895; active = well fitted inhibition curve with a large enough effect in the signal ratio, with a control signal flat, not every such curve was filed as active; the % refers to the signal ratio; also: potency is read from the fitted curve at half-maximal effect)
In short: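 ME-180 NFkB-bla cells (beta-lactamase under NFkB response element), plated overnight, treated with compound then 10 pM TNF alpha (about EC50) for 5 hrs at 37 C. LiveBLAzer FRET read at 460/530 nm emission, 405 nm excitation.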

[2] = molecular target: Muscarinic acetylcholine receptor M1 (Rattus norvegicus) (UniProt P08482); experiment: qHTS Assay for Antagonists of Acetylcholine Muscarinic M1 Receptor: Kinetic Measurement of Intracellular Calcium Response (AID 943); also: nearly all actives have a fitted effect of over 75% in size; also: potency is read from the fitted curve at half-maximal effect
In short: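 Antagonism is measured as inhibition of the carbachol-evoked calcium rise in CHO cells transfected with rat M1. Cells are dye-loaded, exposed to compound for 10 min, then stimulated with 100 nM carbachol (EC80).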

[3] = molecular target: Cytochrome P450 2C9 (Homo sapiens) (UniProt P11712); experiment: qHTS Assay for Inhibitors and Substrates of Cytochrome P450 2C9 (AID 883); also: % is scaled to controls: 0 for no effect and ±100 for the full control effect; nearly all actives have a fitted effect of over 60% in size
In short: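 Signal: luciferase luminescence reporting luciferin produced by CYP2C9. Conditions: 10nM enzyme, Luciferin-H 100uM at KM, 25mM KPO4, 37C, 60 min NADPH-driven reaction. Reference: 57uM sulphaphenazole as 100% inhibition.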

[4] = molecular target: Cytochrome P450 2C19 (Homo sapiens) (UniProt P33261); experiment: qHTS Assay for Inhibitors and Substrates of Cytochrome P450 2C19 (AID 899); also: % is scaled to controls: 0 for no effect and ±100 for the full control effect; nearly all actives have a fitted effect of over 60% in size
In short: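 Signal comes from luciferase acting on luciferin released by CYP2C19-mediated hydroxylation of Luciferin-H EGE, 10uM (KM). Assay mix: 5nM enzyme, 50mM KPO4; 60 min at 37C with NADPH regeneration. Data normalized against 57uM ketoconazole.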

CP260 = experiment: qHTS profiling for inhibitors of Plasmodium falciparum proliferation (AID 504749);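 also: 0% = DMSO vehicle and full inhibition = artemisinin control; nearly all actives have a fitted effect of over 60% in size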; conditions: P. falciparum in erythrocytes, SYBR Green DNA, 72 h; series mostly up to 12.8 µM
In short: (§1)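 Each compound contacts P. falciparum-infected red blood cells for 72 h at 37 C; lysis buffer (Tris, EDTA, saponin, Triton X, SYBR Green I) is added and fluorescence measured next morning; values normalized to controls.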

CP266 = experiment: as above; conditions: P. falciparum in erythrocytes, SYBR Green DNA, 72 h; series mostly up to 28.7 µM
In short: as §1

CP297 = experiment: as above; conditions: P. falciparum in erythrocytes, SYBR Green DNA, 72 h; series mostly up to 12.8 µM
In short: as §1

DIV17 = experiment: as above; conditions: P. falciparum in erythrocytes, SYBR Green DNA, 72 h; series mostly up to 12.8 µM
In short: as §1

W2 = experiment: as above; conditions: P. falciparum in erythrocytes, SYBR Green DNA, 72 h; series mostly up to 12.8 µM
In short: as §1

[5] = S16 Schwann cell PMP22 intronic element beta-lactamase assay (AID 624044; calls by dose curve;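 also: 0% = DMSO and -100% = potassium clavulanate positive control; nearly all actives have a fitted effect of over 15% in size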)
In short: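 Beta-lactamase reporter under a PMP22 intronic regulatory element in stable S16 rat Schwann cells; 24 h compound exposure. 460 nm blue signal normalized between DMSO (0%) and potassium clavulanate, with 535 nm FRET tracking viability; curves classed by r2 and response.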

DIV14 = experiment: qHTS profiling for inhibitors of Plasmodium falciparum proliferation (AID 504749);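 also: 0% = DMSO vehicle and full inhibition = artemisinin control; nearly all actives have a fitted effect of over 60% in size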; conditions: P. falciparum in erythrocytes, SYBR Green DNA, 72 h; series mostly up to 12.8 µM
In short: as §1

TAB109 = experiment: as above; conditions: P. falciparum in erythrocytes, SYBR Green DNA, 72 h; series mostly up to 12.8 µM
In short: as §1

[6] = qHTS Assay for Identification of Small Molecule Agonists for Hypoxia Response Element Signaling Pathway (AID 914; active = well fitted activation curve with a large enough effect in the signal ratio, with a control signal flat, not every such curve was filed as active; the % refers to the signal ratio; also: potency is read from the fitted curve at half-maximal effect; as to activation: % of control where 0% means no effect); conditions: ME-180 (cervical carcinoma) HRE-bla reporter, beta-lactamase ratio, CoCl2, 17 h; activation: active compounds read high
In short: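 Cells were plated overnight, pin-dosed with compound in a titration series, co-stimulated with EC50 CoCl2 and incubated 17 hours at 37 degrees Celsius. CCF4 substrate was then loaded, and AC50 values came from the 460nm/530nm ratio.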

[7] = qHTS Assay for Identification of Small Molecule Antagonists for Thrombopoietin (TPO) Signaling Pathway (AID 918); conditions: TPO-dependent cell signaling reporter, antagonist mode
In short: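 Inhibitors of TPO signaling are sought by stimulating IL-3-starved murine Ba/F3 cells (human TPO receptor, Glycoprotein IIb-driven luciferase) with TPO at its EC50 of 26 pM alongside compound. After 24 hrs at 37 C, reporter luminescence is measured.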

[8] = molecular target: Pyruvate kinase PKM (Homo sapiens) (UniProt P14618); experiment: qHTS Assay for Inhibitors of Human Muscle Pyruvate Kinase (AID 958)
In short: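 Human PKM2 activity is measured as ATP generation, detected by luciferase-coupled luminescence. The enzyme (0.1 nM) acts on 0.5 mM PEP and 0.1 mM ADP for 1 h at ambient temperature; data are normalized to uninhibited and full-inhibition wells.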

[9] = molecular target: DNA dC->dU-editing enzyme APOBEC-3G (Homo sapiens) (UniProt Q9HC16); experiment: qHTS for inhibitors of Vif-A3G interactions: Validation (AID 588379); also: 0% is about no effect
In short: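 Yellow fluorescence (Ex 488, Em 500-530) of Vif-coexpressing HeLa A3G-eYFP cells, scanned by Acumen cytometer, reports blocked A3G degradation. Cells plated at 700/well overnight at 37 deg C before compound addition, then a further overnight compound incubation at 37 deg C.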

[10] = molecular target: Pyruvate kinase (Leishmania mexicana) (UniProt Q27686); experiment: qHTS Validation Assay for Activators of Leishmania Mexicana Pyruvate Kinase (AID 959); conditions: purified L. mexicana pyruvate kinase, enzyme activity
In short: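 The enzyme is a highly purified E451W mutant of LmPYK used at 0.2 nM. It converts 0.5 mM PEP and 0.1 mM ADP over 1 h at room temperature; product ATP is quantified by luciferase luminescence relative to DMSO controls.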

Sequence of Cytochrome P450 2C9 (Homo sapiens) (P11712 whole entry, looked up): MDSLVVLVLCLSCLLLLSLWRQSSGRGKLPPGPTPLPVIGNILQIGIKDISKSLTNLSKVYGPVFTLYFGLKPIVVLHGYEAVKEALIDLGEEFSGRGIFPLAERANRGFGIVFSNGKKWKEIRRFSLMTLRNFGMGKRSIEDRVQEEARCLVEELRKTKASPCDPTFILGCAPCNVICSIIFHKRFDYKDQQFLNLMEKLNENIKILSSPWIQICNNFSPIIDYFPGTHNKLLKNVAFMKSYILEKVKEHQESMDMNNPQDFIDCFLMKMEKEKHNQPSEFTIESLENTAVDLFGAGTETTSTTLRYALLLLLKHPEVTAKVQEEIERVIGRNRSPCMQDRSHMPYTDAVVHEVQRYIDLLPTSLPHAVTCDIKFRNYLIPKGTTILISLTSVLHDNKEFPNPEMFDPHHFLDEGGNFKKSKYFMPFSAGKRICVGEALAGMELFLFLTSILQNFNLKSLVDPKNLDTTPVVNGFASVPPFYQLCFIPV
Sequence of Cytochrome P450 2C19 (Homo sapiens) (P33261 whole entry, looked up): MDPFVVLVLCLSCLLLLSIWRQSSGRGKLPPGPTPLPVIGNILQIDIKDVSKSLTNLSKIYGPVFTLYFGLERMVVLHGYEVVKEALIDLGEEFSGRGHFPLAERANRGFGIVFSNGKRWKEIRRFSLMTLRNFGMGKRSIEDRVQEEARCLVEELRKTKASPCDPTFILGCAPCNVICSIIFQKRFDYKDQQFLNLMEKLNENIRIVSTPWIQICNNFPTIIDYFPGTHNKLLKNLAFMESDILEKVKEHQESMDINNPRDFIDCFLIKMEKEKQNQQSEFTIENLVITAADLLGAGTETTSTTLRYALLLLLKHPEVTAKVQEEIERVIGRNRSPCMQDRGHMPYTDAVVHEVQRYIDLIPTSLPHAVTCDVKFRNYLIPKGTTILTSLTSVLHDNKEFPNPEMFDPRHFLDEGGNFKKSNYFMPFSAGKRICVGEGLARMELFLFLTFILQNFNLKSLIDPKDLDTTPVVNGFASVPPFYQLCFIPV
Sequence of Muscarinic acetylcholine receptor M1 (Rattus norvegicus) (P08482 whole entry, looked up): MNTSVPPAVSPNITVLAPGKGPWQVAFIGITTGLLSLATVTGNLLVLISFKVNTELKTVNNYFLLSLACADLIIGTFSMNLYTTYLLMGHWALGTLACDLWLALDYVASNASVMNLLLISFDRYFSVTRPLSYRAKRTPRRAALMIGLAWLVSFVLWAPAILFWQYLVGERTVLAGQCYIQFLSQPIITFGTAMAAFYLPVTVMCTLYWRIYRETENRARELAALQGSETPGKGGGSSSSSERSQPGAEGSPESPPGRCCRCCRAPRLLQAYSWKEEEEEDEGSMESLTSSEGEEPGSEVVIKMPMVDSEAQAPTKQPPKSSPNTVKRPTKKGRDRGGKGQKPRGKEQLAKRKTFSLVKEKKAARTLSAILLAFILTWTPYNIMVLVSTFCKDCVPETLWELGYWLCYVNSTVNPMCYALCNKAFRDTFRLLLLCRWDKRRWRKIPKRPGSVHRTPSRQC
Sequence of Pyruvate kinase PKM (Homo sapiens) (P14618 whole entry, looked up): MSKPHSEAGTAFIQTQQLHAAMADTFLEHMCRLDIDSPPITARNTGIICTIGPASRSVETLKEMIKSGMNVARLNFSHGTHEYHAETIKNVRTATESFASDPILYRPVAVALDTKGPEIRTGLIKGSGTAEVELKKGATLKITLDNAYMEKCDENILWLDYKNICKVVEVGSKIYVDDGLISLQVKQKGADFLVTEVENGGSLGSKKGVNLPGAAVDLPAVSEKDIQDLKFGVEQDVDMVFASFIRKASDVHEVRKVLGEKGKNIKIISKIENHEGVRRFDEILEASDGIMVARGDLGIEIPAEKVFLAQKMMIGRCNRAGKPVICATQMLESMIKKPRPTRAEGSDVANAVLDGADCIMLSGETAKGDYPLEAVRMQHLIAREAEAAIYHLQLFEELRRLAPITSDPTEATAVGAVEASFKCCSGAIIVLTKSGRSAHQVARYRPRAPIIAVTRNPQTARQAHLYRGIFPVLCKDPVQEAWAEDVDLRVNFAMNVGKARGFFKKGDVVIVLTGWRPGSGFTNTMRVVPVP
Sequence of Pyruvate kinase (Leishmania mexicana) (Q27686 2-499 E452W): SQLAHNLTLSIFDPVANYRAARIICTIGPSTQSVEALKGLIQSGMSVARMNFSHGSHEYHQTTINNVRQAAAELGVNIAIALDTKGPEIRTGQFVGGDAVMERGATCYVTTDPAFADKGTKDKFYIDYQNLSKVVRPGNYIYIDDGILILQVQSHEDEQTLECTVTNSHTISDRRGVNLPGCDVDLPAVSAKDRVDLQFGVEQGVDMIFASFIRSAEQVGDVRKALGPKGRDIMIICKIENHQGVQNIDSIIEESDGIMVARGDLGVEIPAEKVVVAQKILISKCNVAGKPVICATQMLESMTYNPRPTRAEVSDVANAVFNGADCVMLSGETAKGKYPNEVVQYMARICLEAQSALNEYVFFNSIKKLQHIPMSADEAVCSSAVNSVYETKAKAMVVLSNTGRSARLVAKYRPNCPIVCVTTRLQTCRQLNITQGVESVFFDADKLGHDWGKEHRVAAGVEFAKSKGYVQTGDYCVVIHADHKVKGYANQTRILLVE
Sequence of DNA dC->dU-editing enzyme APOBEC-3G (Homo sapiens) (Q9HC16 whole entry, looked up): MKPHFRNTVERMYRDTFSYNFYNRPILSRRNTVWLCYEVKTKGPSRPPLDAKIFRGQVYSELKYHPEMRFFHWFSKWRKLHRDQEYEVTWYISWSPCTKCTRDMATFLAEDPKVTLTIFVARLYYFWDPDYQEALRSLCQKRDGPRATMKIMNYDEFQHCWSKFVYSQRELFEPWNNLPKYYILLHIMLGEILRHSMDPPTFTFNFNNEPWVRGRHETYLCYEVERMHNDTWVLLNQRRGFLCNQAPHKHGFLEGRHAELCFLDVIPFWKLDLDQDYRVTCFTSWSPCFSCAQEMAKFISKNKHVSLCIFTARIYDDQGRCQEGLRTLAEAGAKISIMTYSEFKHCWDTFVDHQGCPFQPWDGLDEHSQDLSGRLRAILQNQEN

N[C@H](C(=O)N[C@@H]1C(=O)N2C(C(=O)O)=C(Cl)CS[C@@H]12)c1ccccc1
inactive: Potency [1] | Potency [2]

COc1cc(=O)n(C)c2c(OC[C@@H](O)C(C)(C)O)cccc12
inactive: Potency [3] | Potency [4] | Potency [2]

C=CCc1ccccc1OC[C@H](O)CNC(C)C
active: Potency [1] 3.16 µM

CC(C)(C)NC[C@H](O)c1cc(O)cc(O)c1
inactive: Potency (CP260) | Potency (CP266) | Potency (CP297) | Potency (DIV17) | Potency (W2)

O=C(c1ccccc1)c1ccc2n1CC[C@H]2C(=O)O
inactive: outcome [5] | Potency (CP260) | Potency (DIV14) | Potency (DIV17) | Potency (TAB109) | Potency (W2)

CC[C@]1(C)CC(=O)NC1=O
inactive: Potency [1] | outcome [5] | Potency (CP260) | Potency (CP266) | Potency (CP297) | Potency (DIV14) | Potency (DIV17) | Potency (TAB109) | Potency (W2)

CN1C(=O)CC[C@@H]1c1cccnc1
inactive: Potency [3] | Potency [1] | Potency [4] | Potency [2]

O=C(C1CCCCC1)N1CC(=O)N2CCc3ccccc3[C@@H]2C1
inactive: Potency [3] | outcome [5]

CN1CCN(c2ncc3nc(-c4ccccc4)c(=O)n(CCC#N)c3n2)CC1
active: Potency [6] 3.16 µM

Cc1cccc(C)c1OC[C@H](C)N
active: Potency [1] 0.794 µM
inactive: Potency [3] | activation [6] -2.33% and -23.1%

Cn1c(=O)c(-c2ccccc2)nc2cnc(N3CCNCC3)nc21
active: Potency [6] 3.16 µM

C[C@@H]1COc2c(N3CCN(C)CC3)c(F)cc3c(=O)c(C(=O)O)cn1c23
inactive: Potency (CP266) | Potency (CP297) | Potency (DIV14) | Potency (DIV17) | Potency (TAB109)

CCn1cc(C(=O)O)c(=O)c2cc(F)c(N3CCN[C@@H](C)C3)c(F)c21
inactive: outcome [5] | Potency (CP260) | Potency (CP266) | Potency (CP297) | Potency (DIV14) | Potency (DIV17) | Potency (W2)

CC(C)NC[C@H](O)c1cc(O)cc(O)c1
inactive: Potency (CP266) | Potency (CP297) | Potency (DIV14) | Potency (DIV17) | Potency (TAB109) | Potency (W2)

CC(C)COC[C@H](CN(Cc1ccccc1)c1ccccc1)N1CCCC1
inactive: Potency [2]

O=C(O)CNC(=O)[C@@H](CS)Cc1ccccc1
inactive: Potency [1] | Potency [2]

CN(C)CC[C@@H](c1ccccc1)c1ccccn1
inactive: Potency [1]
active: Potency [2] 11.2 µM

CN1CCc2cccc3c2[C@@H]1Cc1ccc(O)c(O)c1-3
inactive: outcome [8] | outcome [9]
active: Potency [7] 12.6 µM

CO/N=C(\C(=O)N[C@@H]1C(=O)N2C(C(=O)O)=C(COC(C)=O)CS[C@@H]12)c1csc(N)n1
inactive: Potency [1] | Potency [4] | outcome [8] | outcome [5] | Potency (CP260) | Potency (CP266) | Potency (CP297) | Potency (DIV14) | Potency (DIV17) | Potency (TAB109) | Potency (W2)
active: Potency [10] 25.1 µM

NC(=O)OC[C@H](O)COc1ccc(Cl)cc1
inactive: outcome [5] | Potency (CP260) | Potency (CP266) | Potency (CP297) | Potency (DIV14) | Potency (DIV17) | Potency (TAB109) | Potency (W2)

C[n+]1ccccc1/C=N\O
inactive: outcome [5] | Potency (CP260) | Potency (CP266) | Potency (CP297) | Potency (DIV14) | Potency (DIV17) | Potency (TAB109) | Potency (W2)

CC(=O)Nc1c(I)c(C(=O)N[C@H]2[C@@H](O)[C@H](O)[C@H](CO)O[C@@H]2O)c(I)c(N(C)C(C)=O)c1I
inactive: outcome [5] | Potency (CP260) | Potency (CP266) | Potency (CP297) | Potency (DIV14) | Potency (DIV17) | Potency (TAB109) | Potency (W2)

CCN[C@@H]1C[C@H](C)S(=O)(=O)c2sc(S(N)(=O)=O)cc21
inactive: outcome [5] | Potency (CP260) | Potency (CP266) | Potency (CP297) | Potency (DIV14) | Potency (DIV17) | Potency (TAB109) | Potency (W2)

CC(=O)OCC1=C(C(=O)O)N2C(=O)[C@@H](NC(=O)Cc3cccs3)[C@@H]2SC1
active: Potency [10] 25.1 µM
inactive: activation [6] -3.21% and -0.503% | Potency [2]
